# High-throughput results deposited in PubChem BioAssay by several laboratories.
# Wee1 stabilizer: human Wee1 degradation inhibition, primary screen; P30291; HeLa Luc-Wee1K328M stability, luciferase luminescence; 100% = proteasome inhibitor MG132 effect; reporter increase, % at 5 µM; 220,000 compounds, 1.2% hits;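 active = activation above the mean of all tested compounds plus 3 SD, set per screening run, cut at about 8.8% in these data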;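 also: cells exposed to compound for 20 h before luminescence read; 0% = DMSO alone and 100% = MG132 at 30 µM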
# Target sequence (P30291 whole entry K328M): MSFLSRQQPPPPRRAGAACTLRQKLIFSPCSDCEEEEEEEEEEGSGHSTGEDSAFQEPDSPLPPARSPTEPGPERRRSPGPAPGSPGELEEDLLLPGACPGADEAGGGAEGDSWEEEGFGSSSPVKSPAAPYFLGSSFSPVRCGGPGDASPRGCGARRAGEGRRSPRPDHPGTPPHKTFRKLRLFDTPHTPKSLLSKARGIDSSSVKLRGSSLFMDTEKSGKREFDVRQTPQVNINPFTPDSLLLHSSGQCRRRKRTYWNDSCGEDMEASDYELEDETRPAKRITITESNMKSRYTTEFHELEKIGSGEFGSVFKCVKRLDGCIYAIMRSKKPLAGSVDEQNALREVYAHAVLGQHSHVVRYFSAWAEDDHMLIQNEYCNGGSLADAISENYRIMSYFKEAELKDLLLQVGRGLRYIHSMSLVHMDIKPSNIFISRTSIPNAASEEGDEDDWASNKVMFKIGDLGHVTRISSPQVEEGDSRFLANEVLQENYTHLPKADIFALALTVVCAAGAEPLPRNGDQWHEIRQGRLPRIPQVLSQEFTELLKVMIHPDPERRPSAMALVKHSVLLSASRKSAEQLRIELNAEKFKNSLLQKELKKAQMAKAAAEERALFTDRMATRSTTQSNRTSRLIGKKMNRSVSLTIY
# KLF5 inh: inhibitors of KLF5 expression; inhibition, % at 5 µM; DLD-1 KLF5 promoter-luciferase reporter, luminescence; 290,000 compounds, 0.23% hits;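 active = inhibition above a per-plate limit of that plate's mean compound inhibition plus 3 SD, cut at about 60% in these data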;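 also: 0% = DMSO wells and 100% = LY294002 at 200 µM; higher means less KLF5 promoter-driven luciferase light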
# aSyn UTR inh: 5' untranslated region of α-synuclein, MLPCN primary screen; alpha-synuclein 5'UTR reporter, inhibitor activity; inhibition, % (tested at 7.5 µM); 300,000 compounds, 0.82% hits; in the data active = inhibition above about 60%;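 also: H4 neuroglioblastoma cells stably carrying SNCA 5'UTR luciferase fusion; 0% = DMSO wells and 100% = positive control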
# HIF act: HIF pathway transcriptional activation. U2OS HRE-luciferase reporter, luminescence; normalized: DMSO 0%, desferrioxamine 100%. activation, % at 7.5 µM (by protocol). 300,000 compounds, 0.32% hits. AID 1910;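 active = mean activation of at least 10% of the iron chelator positive control signal, with at least half of replicates also reaching 10%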
# Platelet DG rel: modulates dense granule release in human platelets | human platelet-rich plasma, SFLLRN dense granule ATP release, luminescence | inhibition, %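 (compounds screened at 7.5 µM in platelet-rich plasma)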 | 300,000 compounds, 0.22% hits | AID 1663;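 active = mean replicate score, as percent of positive control, at or above 50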
# The depositor's hits bear a star; ? = inconclusive; nt = no result shown; ! = a repeat was not active. Compounds with a hit are over-represented: about 2.1% of the library has one in this group of screens.
SMILES,Wee1 stabilizer,KLF5 inh,aSyn UTR inh,HIF act,Platelet DG rel
Cn1c(CNC(=O)C(Cc2ccccc2)NC(=O)c2ccccc2F)cc(=O)n(C)c1=O (centres undefined),nt,6.7,-3.2,-0.5,3.4
COc1ccccc1N(Cc1ccccc1)S(=O)(=O)c1cccc(C(=O)Nc2ccc(C)cn2)c1,nt,nt,25.9,-2.6,0.4
Cc1ccc(/C=C2\SC(=S)N(CCCC(=O)NNC(=O)c3ccccc3O)C2=O)cc1,-2.1,28.8,106.6*,-3.5,0.2
CC(C)c1nnc(NC(=O)c2ccc3c(c2)OCO3)s1,2.4,-143.0,?,-4.9,1.6
O=C(NC1=NCCS1)c1cccc(NC(=O)c2ccco2)c1,-1.2,-29.6,2.7,11.7*,-2.0
CCN(CC)CCNC(=O)c1ccccn1,16.1*,-10.6,9.9,0.5,2.6
O=C(c1ccc2c3n(nc2c1)-c1ccccc1CO3)N1CCOCC1,nt,nt,-113.7,0.3,51.2*
N=c1n(Cc2ccccc2)c2ccccc2n1CC(O)COc1ccc(Cl)cc1Cl (centres undefined),1.2,-11.5,90.1*,-7.6,5.3
CC(C)(C)OC(=O)NN1CC(=O)N2[C@@H](Cc3c([nH]c4ccccc34)C2(C)C)C1=O,nt,-0.4,7.0,-2.1,1.9
O=C(Nc1cccc2ccccc12)C12CC3CC(C1)CC(n1cnc([N+](=O)[O-])n1)(C3)C2,1.6,-19.7,73.0*,-0.6,1.4
CCn1nc(NS(=O)(=O)c2ccccc2)c2cc3cccc(C)c3nc21,-0.5,-17.5,14.3,0.1,-3.4
CC1=C(C(=O)Nc2ccc(CC(=O)NCc3ccccc3C)cc2)SCCO1,nt,-60.7,-34.0,2.4,13.6
COc1ccc(C2N(c3ccccc3)C(=O)C2(F)F)cc1OC (centres undefined),nt,-23.0,11.9,0.9,0.9
COc1ccc(C(c2sc3nc(C)nn3c2O)N2CCC3(CC2)OCCO3)cc1 (centres undefined),0.7,-22.1,4.0,-0.1,nt
CC(=O)c1c(C)[nH]c(C(=O)N2CCCCCC2)c1C,8.9*,-25.7,5.3,-0.9,-1.4
O=C(Cn1cccc1)N1CCN(c2ccc(F)cc2)CC1,-0.9,-21.5,9.0,0.0,56.0*
COc1cc2ccccc2cc1C(=O)NNC(=O)c1ccccc1O,nt,6.9,49.8,11.9*,19.2
CCOC(=O)Nc1ccc(C(=O)Oc2ccccc2)c(O)c1,10.4*,-74.5,-47.1,3.4,1.0
O=S(=O)(c1ccccc1)N1CCN(c2nnc(-c3ccccc3)c3ccccc23)CC1,9.5*,-21.9,18.4,-0.1,-4.0
COC(=O)CN(C)C(=O)c1ccc(OC2CCN(S(=O)(=O)N(C)C)CC2)cc1,nt,-40.5,-18.7,2.3,5.9
Cc1cccc(Nc2nc(OCC#N)nc(N(C)C)n2)c1,nt,1.7,16.9,0.5,-2.6
CC1CCCN(CCCN2C(=O)C3C(C(=O)Nc4cccc(Cl)c4)C4C=CC3(O4)C2C(=O)NC2CCCCC2)C1 (centres undefined),nt,-24.9,-5.7,-0.3,1.4
Cc1cc(=O)oc2cc(OCC(=O)Nc3cccc(S(=O)(=O)N(C)C)c3)ccc12,9.6*,-6.2,5.3,0.1,7.3
COc1ccc(-c2cn(-c3ccccc3)c3[n+]2CCS3)cc1,10.6*!,-12.9,-7.0,0.9,-11.8
c1ccc(Sc2ccccc2CN2CCCC2)cc1,nt,nt,84.6*,-0.7,-0.5
SMILES,Wee1 stabilizer,KLF5 inh,aSyn UTR inh,HIF act,Platelet DG rel
O=C(c1ccsc1)N1CCCC(N2CCOCC2)C1 (centres undefined),nt,-6.9,-1.2,-0.1,11.9
Cc1ccc(-c2nc(SC(C)C(=O)N3CCOCC3)n[nH]2)cc1 (centres undefined),nt,-31.7,4.7,-0.5,61.3*
NC(CCCCc1ccccc1)c1cccc2ccccc12 (centres undefined),nt,nt,55.1,-2.1,49.9*
CC(OC(=O)CN1C(=O)c2ccccc2C1=O)C(=O)NC1CCCC1 (centres undefined),nt,-3.4,-12.7,0.1,-4.6
CCOc1ccc(Cl)cc1S(=O)(=O)N1CCC(C(=O)NCc2ccco2)CC1,nt,-0.4,12.2,0.1,13.5
COc1ccc(C(=O)c2c(C(F)(F)F)oc3c2C(=O)c2ccccc2C3=O)cc1,-1.5,-13.2,109.0*,-3.1,1.6
CCC(=O)Nc1nc2ccccc2n1Cc1ccc(C)cc1,-1.0,-14.1,77.4*,0.1,-4.7
CC(C)CC(C(=O)OCC(=O)Nc1ncc(Cl)cc1Cl)N1C(=O)c2ccccc2C1=O (centres undefined),10.6*,6.3,3.6,-0.5,0.9
Cc1ccc(N2CCN(S(=O)(=O)c3ccc4oc(=O)ccc4c3)CC2)cc1Cl,nt,-25.1,6.2,-0.4,-1.5
